Laboratory results: PubChem BioAssay (NCI)
This is part of a sample that, as a whole, favours compounds with a hit. Of some 79,000 tested, about 15% had one in any assay. A number with no mark means an inactive call. Active and inactive are the calls of the source. No stated cut-off is given here; in the data, active means growth inhibition above about 70%; inactive means the rest.

Experiments:
[1] = NCI Yeast Anticancer Drug Screen. Data for the rad52 strain (AID 147);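 further: 0% = growth of vehicle-treated control cultures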; details: S. cerevisiae rad52 mutant growth inhibition, hits give high values
Procedure, shortened: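 Compounds are applied to a genetically defined yeast strain lacking normal DNA damage repair, and inhibition of growth is expressed relative to cultures given vehicle only.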

[2] = NCI Yeast Anticancer Drug Screen. Data for the wt1 strain (AID 149);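 further: 0% = growth of vehicle-treated wt1 cultures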; details: S. cerevisiae wt1 strain (SPY 50644) growth inhibition, hits give high values
Procedure, shortened: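 wt1 yeast, compound-treated; % growth inhibition vs vehicle control.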

[3] = NCI Yeast Anticancer Drug Screen. Data for the rad50EPP+ strain (AID 151);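 further: 0% = growth of vehicle-treated control cultures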; details: S. cerevisiae rad50 mutant strain, hits give high values
Procedure, shortened: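 Compounds were applied to the rad50EPP+ yeast strain, which bears a defined DNA repair alteration, and growth inhibition was determined relative to vehicle-treated cultures.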

[4] = NCI Yeast Anticancer Drug Screen. Data for the mgt1 strain (AID 153); details: S. cerevisiae mgt1 mutant growth inhibition, hits give high values
Procedure, shortened: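 Strain: mgt1 yeast, one of a set carrying defined DNA damage repair or cell cycle control alterations. Compound-treated growth compared with vehicle.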

[5] = NCI Yeast Anticancer Drug Screen. Data for the rad50 strain (AID 155);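 further: 0% = growth of vehicle-only cultures of the same strain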; details: S. cerevisiae rad50 strain growth inhibition, hits give high values
Procedure, shortened: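 Genetically altered yeast (DNA repair pathway); compound treatment; growth inhibition vs vehicle ctrl.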

[6] = NCI Yeast Anticancer Drug Screen. Data for the mec2-1 strain (AID 157); details: S. cerevisiae mec2-1 strain, hits give high values
Procedure, shortened: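 Strain: mec2-1 (DNA repair/cell cycle alteration). Compound exposure, then growth measured; inhibition expressed relative to vehicle.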

[7] = NCI Yeast Anticancer Drug Screen. Data for the sgs1 mgt1 strain (AID 161);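 further: 0% = growth of cultures given vehicle only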; details: S. cerevisiae sgs1 mgt1 strain, hits give high values
Procedure, shortened: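 Test agents were incubated with a DNA-repair-mutant yeast strain. Growth was then read and compared against vehicle-treated controls.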

[8] = NCI Yeast Anticancer Drug Screen. Data for the CLN2oe strain (AID 163);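 further: 0% = growth of vehicle-only control cultures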; details: S. cerevisiae CLN2oe strain, hits give high values
Procedure, shortened: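 Growth of a genetically modified yeast strain is measured after compound exposure and compared with cultures given vehicle alone.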

[9] = NCI Yeast Anticancer Drug Screen. Data for the cln2 rad14 strain (AID 165);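 further: 0% = growth equal to vehicle treated cultures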; details: S. cerevisiae cln2 rad14 strain, hits give high values
Procedure, shortened: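 Compounds are applied to the cln2 rad14 yeast strain, and growth is then compared with that of vehicle-treated cultures to give inhibition.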

[10] = NCI Yeast Anticancer Drug Screen. Data for the bub3 strain (AID 167); details: S. cerevisiae bub3 mutant strain, hits give high values
Procedure, shortened: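 Yeast carrying a defined mutation is treated with each compound, and growth is compared with that of vehicle-exposed cells to give inhibition.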

[11] = NCI Yeast Anticancer Drug Screen. Data for the wt2 strain (AID 169);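 further: 0% = growth of vehicle-treated yeast cultures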; details: S. cerevisiae wt2 strain growth inhibition, hits give high values
Procedure, shortened: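 This strain belongs to a panel of yeast strains with defined genetic alterations in DNA damage repair or cell cycle control. Compounds are applied, and growth inhibition is measured against vehicle-treated cultures.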

[12] = NCI Yeast Anticancer Drug Screen. Data for the mlh1 strain (AID 171);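 further: 0% = growth of vehicle-treated control cultures of the same strain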; details: S. cerevisiae mlh1 strain growth inhibition, hits give high values
Procedure, shortened: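 Growth of the mutant yeast strain after compound exposure, expressed as inhibition relative to vehicle-only controls.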

[13] = NCI Yeast Anticancer Drug Screen. Data for the sgs1 strain (AID 173);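 further: 0% = growth of vehicle-only control cultures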; details: S. cerevisiae sgs1 mutant, hits give high values
Procedure, shortened: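 Growth of a yeast strain bearing a defined genetic alteration is measured after compound treatment. Inhibition is expressed relative to vehicle-only controls.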

[14] = NCI Yeast Anticancer Drug Screen. Data for the mlh1 rad18 strain (AID 175); details: S. cerevisiae mlh1 rad18 strain growth inhibition, hits give high values
Procedure, shortened: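 Read-out is yeast growth inhibition, calculated against vehicle-only controls. The compound was applied to a strain engineered with DNA damage repair alterations.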

[15] = NCI Yeast Anticancer Drug Screen. Data for the rad18 strain (AID 177); details: S. cerevisiae rad18 mutant growth inhibition, hits give high values
Procedure, shortened: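 Growth of the mutant yeast strain after compound exposure, normalised to vehicle-only cultures.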

[16] = at 5.0 µM (retest, dose inferred, filed as 0.5)
[17] = at 50.0 µM (retest, dose inferred, filed as 5.0)

Compound `COc1cccc(/C=N/C(/N=C/c2cccc(OC)c2O)c2cccc(OC)c2O)c1O` has a growth inhibition ([1]; at 1.2 µM) of 1%, a growth inhibition ([1]; at 3.7 µM) of 5% and a growth inhibition ([1]; at 11.0 µM) of 23%. For the same compound, the growth inhibition ([1]; at 33.0 µM) was 67%, the growth inhibition ([1]; at 100.0 µM) was 97% (active) and the growth inhibition ([2]; at 1.2 µM) was -1%. It also gave a growth inhibition ([2]; at 3.7 µM) of 1%, a growth inhibition ([2]; at 11.0 µM) of 7% and a growth inhibition ([2]; at 33.0 µM) of 26%. For the same compound, the growth inhibition ([2]; at 100.0 µM) was 91% (active), the growth inhibition ([3]; at 1.2 µM) was 2% and the growth inhibition ([3]; at 3.7 µM) was 15%. For the same compound, the growth inhibition ([3]; at 11.0 µM) was 61%, the growth inhibition ([3]; at 33.0 µM) was 93% (active) and the growth inhibition ([3]; at 100.0 µM) was 98% (active). The growth inhibition ([4]; at 1.2 µM) was -1%, the growth inhibition ([4]; at 3.7 µM) was -2% and the growth inhibition ([4]; at 11.0 µM) was 5%. For the same compound, the growth inhibition ([4]; at 33.0 µM) was 36%, the growth inhibition ([4]; at 100.0 µM) was 98% (active) and the growth inhibition ([5]; at 1.2 µM) was 4%. For the same compound, the growth inhibition ([5]; at 3.7 µM) was -28%, the growth inhibition [5, 16] was 19% and the growth inhibition ([5]; at 11.0 µM) was 52%. For the same compound, the growth inhibition ([5]; at 33.0 µM) was 87% (active), the growth inhibition [5, 17] was 79% (active) and the growth inhibition ([5]; at 50.0 µM) was 89.5% (active). For the same compound, the growth inhibition ([5]; at 100.0 µM) was 97% (active), the growth inhibition ([6]; at 1.2 µM) was -1% and the growth inhibition ([6]; at 3.7 µM) was 2%. It also gave a growth inhibition [6, 16] of -4%, a growth inhibition ([6]; at 11.0 µM) of 8% and a growth inhibition ([6]; at 33.0 µM) of 25%. For the same compound, the growth inhibition [6, 17] was 27%, the growth inhibition ([6]; at 50.0 µM) was 87% (active) and the growth inhibition ([6]; at 100.0 µM) was 96% (active). The growth inhibition [7, 16] was 4%, the growth inhibition [7, 17] was 71% (active) and the growth inhibition ([7]; at 50.0 µM) was 86.7% (active). The growth inhibition ([8]; at 1.2 µM) was -2%, the growth inhibition ([8]; at 3.7 µM) was 3% and the growth inhibition ([8]; at 11.0 µM) was 8%. The growth inhibition ([8]; at 33.0 µM) was 20%, the growth inhibition ([8]; at 100.0 µM) was 54% and the growth inhibition [9, 16] was -1%. For the same compound, the growth inhibition [9, 17] was 34%, the growth inhibition ([9]; at 50.0 µM) was 45% and the growth inhibition ([10]; at 1.2 µM) was -2%. For the same compound, the growth inhibition ([10]; at 3.7 µM) was -1%, the growth inhibition [10, 16] was -5% and the growth inhibition ([10]; at 11.0 µM) was 1%. It also gave a growth inhibition ([10]; at 33.0 µM) of 39%, a growth inhibition [10, 17] of 43% and a growth inhibition ([10]; at 50.0 µM) of 67%. The growth inhibition ([10]; at 100.0 µM) was 98% (active), the growth inhibition ([11]; at 1.2 µM) was 0% and the growth inhibition ([11]; at 3.7 µM) was 7%. The growth inhibition ([11]; at 11.0 µM) was 4%, the growth inhibition ([11]; at 33.0 µM) was 24% and the growth inhibition ([11]; at 100.0 µM) was 93% (active). It also gave a growth inhibition ([12]; at 1.2 µM) of 0%, a growth inhibition ([12]; at 3.7 µM) of 2% and a growth inhibition ([12]; at 11.0 µM) of 7%. For the same compound, the growth inhibition ([12]; at 33.0 µM) was 33%, the growth inhibition ([12]; at 100.0 µM) was 97% (active) and the growth inhibition ([13]; at 1.2 µM) was -1%. It also gave a growth inhibition ([13]; at 3.7 µM) of 3%, a growth inhibition ([13]; at 11.0 µM) of 19% and a growth inhibition ([13]; at 33.0 µM) of 67%. For the same compound, the growth inhibition ([13]; at 100.0 µM) was 98% (active), the growth inhibition [14, 16] was 4% and the growth inhibition [14, 17] was 65%. The growth inhibition ([14]; at 50.0 µM) was 94.8% (active), the growth inhibition ([15]; at 1.2 µM) was -1% and the growth inhibition ([15]; at 3.7 µM) was 9%. The growth inhibition ([15]; at 11.0 µM) was 21%, the growth inhibition ([15]; at 33.0 µM) was 68% and the growth inhibition ([15]; at 100.0 µM) was 98% (active).

With `NC(=O)c1c([N+](=O)[O-])cc(C(F)(F)F)cc1[N+](=O)[O-]` the growth inhibition ([1]; at 1.2 µM) was 2%, the growth inhibition ([1]; at 3.7 µM) was 1% and the growth inhibition ([1]; at 11.0 µM) was 3%. It also gave a growth inhibition ([1]; at 33.0 µM) of 6%, a growth inhibition ([1]; at 100.0 µM) of 7% and a growth inhibition ([2]; at 1.2 µM) of 0%. For the same compound, the growth inhibition ([2]; at 3.7 µM) was 0%, the growth inhibition ([2]; at 11.0 µM) was 0% and the growth inhibition ([2]; at 33.0 µM) was 2%. For the same compound, the growth inhibition ([2]; at 100.0 µM) was 2%, the growth inhibition ([3]; at 1.2 µM) was 1% and the growth inhibition ([3]; at 3.7 µM) was 5%. It also gave a growth inhibition ([3]; at 11.0 µM) of 7%, a growth inhibition ([3]; at 33.0 µM) of 16% and a growth inhibition ([3]; at 100.0 µM) of 40%. For the same compound, the growth inhibition ([4]; at 1.2 µM) was 3%, the growth inhibition ([4]; at 3.7 µM) was 5% and the growth inhibition ([4]; at 11.0 µM) was 4%. It also gave a growth inhibition ([4]; at 33.0 µM) of 6%, a growth inhibition ([4]; at 100.0 µM) of 6% and a growth inhibition ([5]; at 1.2 µM) of -1%. The growth inhibition ([5]; at 3.7 µM) was 0%, the growth inhibition [5, 16] was -6% and the growth inhibition ([5]; at 11.0 µM) was -1%. For the same compound, the growth inhibition ([5]; at 33.0 µM) was 3%, the growth inhibition [5, 17] was -4% and the growth inhibition ([5]; at 50.0 µM) was 97.8% (active). The growth inhibition ([5]; at 100.0 µM) was 11%, the growth inhibition ([6]; at 1.2 µM) was 0% and the growth inhibition ([6]; at 3.7 µM) was 0%. For the same compound, the growth inhibition [6, 16] was 18%, the growth inhibition ([6]; at 11.0 µM) was 0% and the growth inhibition ([6]; at 33.0 µM) was 3%. For the same compound, the growth inhibition [6, 17] was 3%, the growth inhibition ([6]; at 50.0 µM) was 97.2% (active) and the growth inhibition ([6]; at 100.0 µM) was 10%. For the same compound, the growth inhibition [7, 16] was 5%, the growth inhibition [7, 17] was 2% and the growth inhibition ([7]; at 50.0 µM) was 98.4% (active). For the same compound, the growth inhibition ([8]; at 1.2 µM) was 2%, the growth inhibition ([8]; at 3.7 µM) was -1% and the growth inhibition ([8]; at 11.0 µM) was -4%. For the same compound, the growth inhibition ([8]; at 33.0 µM) was -5%, the growth inhibition ([8]; at 100.0 µM) was -4% and the growth inhibition [9, 16] was 8%. The growth inhibition [9, 17] was 22%, the growth inhibition ([9]; at 50.0 µM) was 84.3% (active) and the growth inhibition ([11]; at 1.2 µM) was 0%. For the same compound, the growth inhibition ([11]; at 3.7 µM) was 1%, the growth inhibition ([11]; at 11.0 µM) was 3% and the growth inhibition ([11]; at 33.0 µM) was 4%. For the same compound, the growth inhibition ([11]; at 100.0 µM) was 8%, the growth inhibition ([12]; at 1.2 µM) was -2% and the growth inhibition ([12]; at 3.7 µM) was 2%. For the same compound, the growth inhibition ([12]; at 11.0 µM) was 2%, the growth inhibition ([12]; at 33.0 µM) was 3% and the growth inhibition ([12]; at 100.0 µM) was 8%. It also gave a growth inhibition ([13]; at 1.2 µM) of 1%, a growth inhibition ([13]; at 3.7 µM) of 3% and a growth inhibition ([13]; at 11.0 µM) of 5%. The growth inhibition ([13]; at 33.0 µM) was 11%, the growth inhibition ([13]; at 100.0 µM) was 19% and the growth inhibition [14, 16] was 55%. The growth inhibition [14, 17] was 12% and the growth inhibition ([14]; at 50.0 µM) was 97.8% (active).
